Where “and” joins values, the source holds several entries; their conditions need not be identical. Equal entries are not always repeated. Out of some 16,000 compounds screened, about 5,700 (36%) were called active. Another 24% or so got no clear call; they are omitted. Some of the results follow. Unmarked numbers belong to inactive results. Calls come from the whole dose curve; as a rule, active = well fitted curve in the direction sought with a large enough effect; inconclusive = small, poorly fitted or top-dose-only effect, or effect the other way; inactive = no such curve, though single readings can be large or run the other way.
molecular target: Cytochrome P450 1A2 (Homo sapiens) (UniProt P05177); assay: Cytochrome panel assay with activity outcomes; settings: recombinant CYP, pro-luciferin dealkylation, luminescence, p450-cyp1a2; series mostly up to 57.1 µM; activity, negative = inhibition: at the top concentration
Sequence (P05177 whole entry, looked up): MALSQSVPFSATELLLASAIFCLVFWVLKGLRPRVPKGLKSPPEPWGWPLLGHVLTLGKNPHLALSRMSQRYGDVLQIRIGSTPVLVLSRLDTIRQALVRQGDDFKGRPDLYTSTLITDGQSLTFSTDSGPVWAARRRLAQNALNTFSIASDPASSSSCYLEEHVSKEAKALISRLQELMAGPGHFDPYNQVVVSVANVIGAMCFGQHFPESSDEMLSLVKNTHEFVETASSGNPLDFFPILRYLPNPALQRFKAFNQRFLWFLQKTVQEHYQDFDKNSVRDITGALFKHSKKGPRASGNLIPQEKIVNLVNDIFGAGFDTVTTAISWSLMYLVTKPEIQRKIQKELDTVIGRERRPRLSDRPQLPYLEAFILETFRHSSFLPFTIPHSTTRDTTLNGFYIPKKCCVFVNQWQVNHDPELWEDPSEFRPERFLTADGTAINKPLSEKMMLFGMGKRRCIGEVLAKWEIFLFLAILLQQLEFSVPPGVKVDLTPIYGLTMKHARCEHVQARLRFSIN
% is set by controls: 0 for no effect and ±100 for the full control effect.

| SMILES | AC50 | activity, negative = inhibition |
| --- | --- | --- |
| CCCSc1cc(N2CCCC2)nc(-c2ccccc2)n1 | 0.631 µM (active) | – |
| O=S(=O)(N/N=C\c1ccc2c(c1)OCO2)c1ccc(Cl)cc1 | 10 µM (active) | – |
| CC1=CC=CN2CC(O)CN=C12 (stereo not drawn) | inactive | – |
| C[C@H](Oc1ccccc1)C(=O)N[C@@H]1C(=O)N2[C@@H]1SC(C)(C)[C@@H]2C(=O)O | – | -7.23% [at 25.6 µM] |
| CC(=O)N1N=C(c2cccc([N+](=O)[O-])c2)OC1c1ccccc1Cl (stereo not drawn) | 14.1 µM (active) | – |
| CCOC(=O)c1sc(NS(=O)(=O)c2ccccc2)nc1C | – | -4.5% |
| Cc1ccc(COc2ccc(Br)cc2/C=N/O)cc1 | 1.58 µM (active) | – |
| Cc1ccccc1C1C(C#N)=C2N=C(N)c3c(sc4c3CCCCC4)N2C2=C1C(=O)CC(C)(C)C2 (stereo not drawn) | – | -4.46% |
| COc1ccc(CNc2ccnc(-c3ccccc3OC)n2)c(OC)c1 | 5.01 µM (active) | – |
| O=c1c2ccccc2nc2n1CCC2 | 6.31 µM (active) | – |
| C[C@@H]1C[C@H](C)CN(S(=O)(=O)c2cc(Cl)c(Oc3ccc([N+](=O)[O-])cc3Cl)c(Cl)c2)C1 | – | -15.8% [at 11.4 µM] |
| NNc1nncc2ccccc12 | 1 µM (active) | – |
| O=C(Oc1ccccc1)N1CCC2(CCCN(c3ccccn3)C2)CC1 | 20 µM (active) | – |
| O=C(CN1C(=O)c2cccc3cccc(c23)C1=O)N1CCCCCC1 | 14.1 µM (active) | – |
| Cc1nn(Cc2ccc(Cl)cc2)c(C)c1NC(=O)Cn1nc([N+](=O)[O-])c(Cl)c1C | – | -24.4% |
| N#CCCn1c(=O)c(-c2ccccc2)nc2cnc(OCc3ccccc3)nc21 | 3.16 µM (active) | – |
| COc1ccc(NC(=O)c2ccc(C)cc2Cl)c([N+](=O)[O-])c1 | 2 µM (active) | – |
| c1ccc(-c2ccc(N3CCCC4(CCNCC4)C3)cc2)cc1 | 10 µM (active) | – |
| CCOC(=O)c1c(C)[nH]c2ccc3c(c12)CN1CCc2cc(OC)ccc2[C@@H]1O3 | 0.158 µM (active) | – |
| CCOC(=O)NCc1ccc2c(c1)cc(C)n2C | 2 µM (active) | – |
| C=CCc1cc(C=O)cc(OC)c1OCc1ccc(Cl)cc1 | 1.12 µM (active) | – |
| COC(=O)[C@@H]1CC[C@H](C)[C@@H](c2ccc(C)cc2)N1C(=O)c1ccc(/C=N\OCC[C@@H]2C=C[C@H](OC(C)=O)[C@H](COC(C)=O)O2)cc1 | – | -3.4% [at 11.4 µM] |
| COc1cccc(/C=N/n2nnc3c(cnn3-c3ccccc3)c2=O)c1 | – | -27.9% |
| CCCc1nnc(NC(=O)CCC(=O)N2CCN(c3ccccn3)CC2)s1 | – | -4.79% |

| SMILES | AC50 | activity, negative = inhibition |
| --- | --- | --- |
| Cc1ccc(CC(=O)N2CC(C)OC(C)C2)cc1 (stereo not drawn) | inactive | – |
| COc1cc(C2C(C(=O)OCCC#N)=C(C)NC3=C2S(=O)(=O)c2ccccc23)cc(OC)c1OC (stereo not drawn) | – | -20.5% |
| CC1=NN(c2ccc(S(=O)(=O)O)cc2)C(=O)/C1=C\c1ccc(Cl)cc1 | – | -8.89% [at 2.29 µM] |
| Cc1ccc(C(C(=O)NCc2ccco2)N(C(=O)CNC(=O)c2cccs2)c2ccc(C)cc2)cc1 (stereo not drawn) | – | -2.44% |
| COC(=O)N1CCC2(CC1)CN(C(=O)Nc1ccc(OC)cc1)C2 | – | -0.895% |
| CC(=NCCN1CCN(C(=S)Nc2ccccc2)CC1)C1=C(O)CC(C)(C)CC1=O | – | -2.56% |
| CCC(=O)OCN1C(=O)C=CC1=O | 3.16 µM (active) | – |
| Cc1ccc(S(=O)(=O)Nc2ccccc2C=O)cc1 | – | -16% [at 11.4 µM] |
| Cc1cnc(CNc2ccnc(-c3ccccc3Cl)n2)cn1 | 12.6 µM (active) | – |
| COc1ccc2nc(C)cc(SCC(=O)Nc3c(C)cc(C)cc3C)c2c1 | – | -12.6% |
| Cc1ccc(C2/C(=C(/O)c3ccccc3)C(=O)C(=O)N2CCN2CCOCC2)o1 (stereo not drawn) | – | -25.3% |
| CN1CCCC2(CCN(C(=O)c3cccn3C)CC2)C1 | – | -19.9% |
| Cc1ccccc1C(=O)Oc1ccc(Br)cc1C(=S)N1CCCC1 | – | -24.8% |
| COc1ccc2[nH]cc(CCNc3ccnc(-c4cccnc4)n3)c2c1 | 0.251 µM (active) | – |
| CCN(CC)S(=O)(=O)c1ccc2c(c1)nc(SCC(=O)N1CCOCC1)n2-c1ccccc1OC | – | 13% |
| CC(N)=O | – | -4.84% |
| C[n+]1cc(-c2ccccc2)n2c1CCCCC2 | – | 9.49% |
| c1ccc(CNc2ncnc3ccc(-c4ccc5c(c4)OCO5)cc23)cc1 | 0.2 µM (active) | – |
| CC(=O)NCCNc1ncnc2ccc(-c3cccc(NS(C)(=O)=O)c3)cc12 | 15.8 µM (active) | – |
| Cn1c(=O)c2c(nc(Cc3ccccc3)n2CC(=O)O)n(C)c1=O | – | -13.2% [at 2.29 µM] |
| CC(C)(N=NC(C)(C)C1=NCCN1)C1=NCCN1 | – | -3.55% [at 11.4 µM] |
| Cc1nonc1NC(=O)N1CCCC1 | – | -14.6% |
| COc1ccc(-c2cc(C(F)F)nc(-n3nc(C)cc3C)n2)cc1 | 1.78 µM (active) | – |
| CCCCSc1ccc2nc(-c3ccc(C#N)cc3)cn2c1 | 2.82 µM (active) | – |

| SMILES | AC50 | activity, negative = inhibition |
| --- | --- | --- |
| CCc1ccc2c(c1)c(N=NC1=NC(=O)CS1)c(O)n2CC | 1.41 µM (active) | – |
| NC(=O)Cn1c(=O)n(Cc2ccco2)c(=O)c2c3c(sc21)CCCCC3 | 4.47 µM (active) | – |
| NS(=O)(=O)c1cc(C(=O)O)c(O)c2ccccc12 | – | -19.2% [at 11.4 µM] |
| CCCCCCCOC1(c2ccccc2)OC(=O)c2ccccc21 (stereo not drawn) | – | -19.2% |
| C[C@H](NC[C@H](O)CP(=O)(O)CC1CCCCC1)c1ccc(Cl)c(Cl)c1 | 39.8 µM (active) | – |
| Cc1ccc(OCCCC(=O)Nc2ccccc2C(F)(F)F)cc1 | 4.47 µM (active) | – |
| CCOC(=O)Nc1ccc2c(c1)N(C(=O)CCN1CCN(C)CC1)c1ccccc1S2 | – | -15.3% |
| Cc1ccc(S(=O)(=O)N[C@H]2COC(=O)[C@@H](C)COC(=O)[C@H](C)NC(=O)C/C=C\[C@H]2C)cc1 | – | -11.4% [at 11.4 µM] |
| COc1cc(CC(=O)O)ccc1O | – | 0.616% |
| C[C@H](CN(C)C)C(=O)c1ccccc1C(=O)O | – | -5.91% [at 11.4 µM] |
| Cc1nc2ccc(S(=O)(=O)NC(CC(C)C)C(=O)O)cc2s1 (stereo not drawn) | – | -5.7% |
| O=c1c2c(-c3ccc(Cl)cc3)csc2nc2n1CCC2 | 1.26 µM (active) | – |
| CN(C)Cc1ccccc1-c1nccc(NCc2cccs2)n1 | 0.794 µM (active) | – |
| COc1ccc(C(=O)N2CCC3(CC2)CN(C(=O)Nc2cccc(C#N)c2)C3)cc1 | – | -4.75% |
| COc1ccc(CO/N=C/c2c(C)[nH]c(=O)[nH]c2=O)cc1 | 22.4 µM (active) | – |
| Cc1cccc(NC(=O)CC2Nc3cccc4cccc(c34)NC2=O)c1 (stereo not drawn) | 5.01 µM (active) | – |
| CCCCCC1=C2CNC(CCC)(C(=O)OC)C=C2C(C)C1=O (stereo not drawn) | 31.6 µM (active) | – |
| COCCn1c(=O)c(-c2cccc(Cl)c2)nc2cncnc21 | 0.631 µM (active) | – |
| CNC(=S)N1CCN(c2ccccc2OC)CC1 | 7.08 µM (active) | – |
| Cc1cc(C)n(-c2ccc(F)cc2)c(=O)c1C(=O)O | – | 3.85% |
| O=C(O)CS(=O)c1ccc2c3c(cccc13)C(=O)c1ccccc1-2 (stereo not drawn) | 0.0631 µM (active) | – |
| C/C(CC(=O)Nc1cc(C)ccn1)=N\NC(=O)COc1cccc(C)c1 | 14.1 µM (active) | – |
| COC(=O)[C@@H]1[C@@H](O)[C@]2(O)c3ccccc3O[C@]2(c2ccccc2)[C@H]1c1ccccc1 | – | -6.42% [at 11.4 µM] |
| O=C(CSCc1cccc(Br)c1)N/N=C/c1ccc2c(c1)OCO2 | 2.51 µM (active) | – |

| SMILES | AC50 | activity, negative = inhibition |
| --- | --- | --- |
| O=C(O)[C@@H]1CS[C@@]2(CCCN(Cc3ccccc3)C2)N1 | – | -12% [at 2.29 µM] |
| O=[N+]([O-])c1c(NCCO)cc(Sc2nc3ccccc3s2)c2nonc12 | 1 µM (active) | – |
| O=C(O)[C@@H]1[C@@H](C(=O)Nc2ccccc2)[C@@H]2C=C[C@@H]1O2 | – | -18.1% [at 2.29 µM] |
| O=C1CC(N2CCN(C(c3ccccc3)c3ccccc3)CC2)C(=O)N1Cc1ccc(N2CCCC2=O)cc1 (stereo not drawn) | – | 0.781% |
| COC(=O)[C@@]1(Cc2ccc(OC)cc2)[C@@H]2C(=CC(=O)[C@H]2CC(=O)C(=O)N2CCCC2)CN1C(=O)c1ccccc1 | – | -15.6% |
| CS(=O)(=O)N1CCC[C@@]2(CCN(C(=O)Nc3cccc(C#N)c3)C2)C1 | – | -14.8% |
| C[C@@H](c1ccccc1)N1C(=O)[C@@H]2[C@H]3C(=CC[C@H]2C1=O)C(=O)[C@H]1O[C@H]1[C@H]3O | – | -2.35% [at 11.4 µM] |
| Cc1ccc(C)c(/C(O)=C2/C(=O)C(=O)N(CCN3CCOCC3)C2c2ccco2)c1 (stereo not drawn) | 25.1 µM (active) | – |
| CC(C)[C@]1(Cl)CC[C@@H]2[C@]3(C)CCC[C@@](C)(C(=O)O)[C@H]3C[C@H](Cl)[C@@]2(Cl)[C@H]1Cl | – | -13% [at 11.4 µM] |
| Cc1ccc(-n2c(=O)c3sccc3n(CC(=O)NCc3ccco3)c2=O)cc1F | – | 10.2% |
| O=S(=O)(c1ccccc1)N1CCC2(CCCN(Cc3nccs3)C2)CC1 | – | 13.2% |
| Cc1ccccc1OCC(O)Cn1c(NCc2ccccc2)nc2c1c(=O)[nH]c(=O)n2C (stereo not drawn) | – | -29.3% |
| CCOc1cc(NC(=O)c2cccs2)c(OCC)cc1NC(=O)c1ccco1 | – | -27% |
| c1ccc(-c2nnc(SCc3nc4ccccc4[nH]3)n2Cc2ccco2)cc1 | 14.1 µM (active) | – |
| COc1cc(NC(=S)NC(=O)c2c(OC)cccc2OC)ccc1NC(=O)c1cccs1 | – | -10.4% |
| COC(=O)[C@@H]1CC[C@H](C)[C@@H](c2ccc(C)cc2)N1C(=O)c1ccc(/C=N\OC[C@@H](C)[C@H](OCc2ccccc2)C(C)C)cc1 | – | -8.55% [at 11.4 µM] |
| Brc1ccc(C2=Nn3c(nnc3-c3cccnc3)SC2)s1 | 5.01 µM (active) | – |
| COC(=O)c1ccc2ccn(CC(=O)NC3CCCCC3)c2c1 | – | -26.7% |
| CC(=O)N1CCC2(CC1)CN(Cc1ccccc1)C2 | – | 3.64% |
| O=C(CSc1nc2ccccc2c(=O)n1NC(=O)Cc1ccccc1)NCc1ccccc1Cl | 15.8 µM (active) | – |
| CO[C@@H]1COC(=O)C/C=C\[C@H](C)[C@@H](NS(=O)(=O)c2ccc(C)cc2)COC(=O)C/C=C\[C@@H]1C | – | -5.33% [at 11.4 µM] and -2.04% [at 11.4 µM] |
